Measurements reported in the supplement of paper PMC4723716.
± gives the uncertainty stated by the source. Whole data set: some 9,900 compounds, median “viability index relative to DMSO control” near 1, cut for the lowest 2% near 0.85. Shown is part of a subset that was picked to be rich in the lowest values.

Tested on: Plasmodium falciparum NF54 stage V gametocytes
Experiment: viability index relative to DMSO control (fraction); higher = less gametocyte killing
Details: 2.5 µM, incubation time: 72 h
How it was run: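 Gametocytes (P. falciparum NF54, stage V) were treated with compound at 2.5 µM for 72 hr at 37°C in low oxygen, in serum-free medium at 0.75% gametocytemia and 1.25% hematocrit. Counts of 20–70 µm2 red particles, taken from one field per well after MitoTracker Red CMXRos with saponin, were divided by the plate mean of solvent-only wells. This ratio is the viability index.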

[1] = library set: Broad Institute DOS
[2] = library set: Broad Institute Blood Stage

| Structure (SMILES) | viability index [1] | viability index [2] |
| --- | --- | --- |
| CN(C)C(=O)c1cccc(-c2ccc([C@@H]3[C@H]4CN(C(=O)C5CCC5)CC(=O)N4[C@H]3CO)cc2)c1 | 0.9976 ± 0.0084 | – |
| C[C@@H]1CN([C@H](C)CO)C(=O)c2cc(C#Cc3ccccc3)cnc2O[C@@H]1CN(C)C(=O)c1ccccc1 | 0.966 ± 0.057 | – |
| COc1ccc2c3c([C@@H](CO)N(C[C@]33CCN(CC3)C(=O)c3ccccc3)C(=O)c3ccccc3)n(C)c2c1 | 0.761 ± 0.011 | – |
| CS(=O)(=O)N1CC(=O)N2[C@@H](CO)[C@H](c3ccc(Br)cc3)[C@@H]2C1 | 1.05 ± 0.057 | – |
| C[C@@H]1CN([C@@H](C)CO)C(=O)c2cc(NC(=O)C3CCCCC3)ccc2O[C@@H](C)CCCCO[C@@H]1CN(C)C(=O)CCC(F)(F)F | 1.05 ± 0.025 | – |
| C[C@@H]1CN([C@@H](C)CO)C(=O)CCCn2nncc2CO[C@H]1CN(C)S(=O)(=O)c1cn(C)cn1 | 1.07 ± 0.065 | – |
| CO[C@@H]1CC[C@H]2CCN(C)C(=O)[C@H](C)CN(C)C(=O)c3cc(C#N)ccc3OC[C@@H]1O2 | 0.973 ± 0.056 | – |
| COc1ccc(S(=O)(=O)Nc2ccc3c(c2)CC(=O)N([C@H](C)CO)C[C@@H](C)[C@@H](CN(C)Cc2ccc(C(=O)Nc4ccccc4N)cc2)O3)cc1 | 0.956 ± 0.014 | – |
| O=C(C1CCOCC1)N1[C@H](CO)[C@@H](c2ccccc2)C12CN(Cc1cccc(Cl)c1)C2 | 1.1 ± 0.062 | – |
| Cc1noc(C)c1S(=O)(=O)Nc1ccc2c(c1)C(=O)N([C@H](C)CO)C[C@@H](C)[C@H](CN(C)Cc1ccc(C(=O)O)cc1)OCCCC[C@@H](C)O2 | 1.07 ± 0.12 | – |
| CN1C(=O)c2cc(NC(=O)c3cnccn3)ccc2OC[C@H]2O[C@H](CC(=O)NCC3CCCCC3)CC[C@@H]21 | 0.959 ± 0.028 | – |
| C[C@@H]1CN([C@H](C)CO)C(=O)c2cccc(NC(=O)NC3CCCCC3)c2O[C@H]1CN(C)Cc1ccc(C(F)(F)F)cc1 | 1.01 ± 0.083 | – |
| O=S(=O)(c1ccc(F)cc1)N1C[C@@H]2N[C@H](C1)[C@H]2c1ccc(/C=C/c2ccccc2)cc1 | 1.04 ± 0.055 | – |
| O=C(C1CCOCC1)N1CC(=O)N2[C@H](C1)[C@@H](c1ccc(C#CCc3ccccc3)cc1)[C@@H]2CO | 1.06 ± 0.041 | – |
| O=C(c1ccncc1)N1CC(=O)N2[C@H](C1)[C@@H](c1ccc(-c3cccnc3)cc1)[C@@H]2CO | – | 0.891 ± 0.059 |
| O=S(=O)(c1ccccc1)N1CCCCN2[C@H](CO)[C@H](c3ccc(C#CC4CCCC4)cc3)[C@H]2C1 | 0.8253 ± 0.0077 | – |
| COc1ccc(-c2ccc3c(c2)[C@@H]2[C@@H](CCN2C(=O)c2cccc(F)c2)[C@@H](CO)N3)cc1 | 0.996 ± 0.08 | – |
| C[C@H](CO)N1C[C@H](C)[C@H](CN(C)Cc2ccc(Oc3ccccc3)cc2)Oc2ccc(N(C)C)cc2C1=O | 1.01 ± 0.043 | – |
| CCS(=O)(=O)Nc1ccc2c(c1)C(=O)N(C)[C@H]1CC[C@H](CC(=O)NCCCN3CCOCC3)O[C@@H]1CO2 | 1.03 ± 0.07 | – |

| Structure (SMILES) | viability index [1] | viability index [2] |
| --- | --- | --- |
| COc1cccc(C#Cc2ccc([C@@H]3[C@@H](CO)N4C(=O)CN(C(=O)Cc5cccnc5)C[C@H]34)cc2)c1 | 1.01 ± 0.084 | – |
| COc1ccc2c3c([nH]c2c1)[C@@H](CO)N(Cc1cc(OC)cc(OC)c1)C[C@]31CN(C1)C(=O)Nc1c(C)noc1C | 0.974 ± 0.12 | – |
| CN(C)CC(=O)N1C[C@@H]2N[C@H](C1)[C@@H]2c1ccc(-c2ccccc2F)cc1 | 0.745 ± 0.074 | – |
| CO[C@H]1CN(C)C(=O)c2cc(NC(=O)Nc3cccc(Cl)c3)ccc2OC[C@H](C)N(C(=O)Nc2c(C)noc2C)C[C@H]1C | 0.7814 ± 0.0047 | – |
| C[C@@H]1CN([C@@H](C)CO)C(=O)CCCn2cc(nn2)CO[C@@H]1CN(C)S(=O)(=O)c1cn(C)cn1 | 1.07 ± 0.062 | – |
| CN(C)C(=O)c1cccc(-c2ccc3c(c2)[C@@H]2[C@@H](CCN2C(=O)Cc2ccccc2)[C@@H](CO)N3)c1 | 1.04 ± 0.025 | – |
| C[C@@H]1CN([C@@H](C)CO)C(=O)c2ccccc2-c2ccccc2CO[C@@H]1CN(C)C(=O)[C@@H]1CCCN1C | 0.936 ± 0.093 | – |
| C[C@H](CO)N1C[C@H](C)[C@H](CN(C)C(=O)Nc2ccccc2C(F)(F)F)OCc2cnnn2CCCC1=O | 1.03 ± 0.014 | – |
| CN1CCN(C(=O)C[C@H]2CC[C@@H]3[C@H](COC[C@H](O)CN3C(=O)c3ccccc3F)O2)CC1 | 0.986 ± 0.019 | – |
| OC[C@@H]1Nc2ccc(C3=CCCCC3)cc2[C@@H]2[C@H]1CCN2Cc1nccs1 | 1.06 ± 0.059 | – |
| C/C=C/c1ccc([C@H]2[C@@H](CO)N(C(=O)C3CC3)[C@H]2CNC(=O)NC(C)C)cc1 | 0.989 ± 0.018 | – |
| C[C@@H]1CN([C@H](C)CO)S(=O)(=O)c2ccc(C#Cc3cccc(F)c3)cc2O[C@H]1CN(C)S(=O)(=O)c1cn(C)cn1 | 0.803 ± 0.052 | – |
| COc1cccc(C#Cc2ccc([C@H]3[C@@H](CO)N4C(=O)CN(C(=O)c5ccccc5)C[C@H]34)cc2)c1 | – | 0.754 ± 0.074 |
| COCc1cn(CC[C@H]2CC[C@H](NC(=O)Nc3c(C)noc3C)[C@@H](CO)O2)nn1 | 0.927 ± 0.067 | – |
| COc1ccc2c3c([nH]c2c1)[C@@H](CO)N(Cc1nccs1)C[C@]31CN(Cc2ccncc2)C1 | 1.02 ± 0.079 | – |
| C[C@H]1CN([C@@H](C)CO)C(=O)c2c(c3ccccc3n2C)-c2ccccc2CO[C@H]1CN(C)Cc1cccc(C(F)(F)F)c1 | 0.952 ± 0.02 | – |
| CC(C)NC(=O)Nc1cccc2c1O[C@@H](CN(C)C(=O)Nc1ccccc1)[C@@H](C)CN([C@H](C)CO)C2=O | 1.1 ± 0.11 | – |
| O=C(C[C@@H]1C=C[C@H](NC(=O)Nc2ccccc2F)[C@@H](CO)O1)NCc1ccc(-c2ccccc2)cc1 | 1.11 ± 0.14 | – |
| CCCC#Cc1ccc2c(c1)[C@@H]1[C@@H](CCN1S(=O)(=O)c1cccc(F)c1)[C@@H](CO)N2C | 1.12 ± 0.051 | – |
